Measured values published in PubChem BioAssay (NCI).
This is part of a sample that, as a whole, favours compounds with a hit. Of some 83,000 tested, about 20% had one in any assay.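 Testing used 96-well plates and a 48-hour single-concentration exposure. Example: -40 means 40% of the starting cells died.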 Values without a mark were called inactive. Active and inactive are the calls of the source. How the source made its calls: active means growth percent below 10; inactive means the rest.

Tests used:
Test in all cases: NCI-60 one-dose screen, 48 h (100 = growth as untreated, 0 = no growth, -100 = all killed)
Conditions in all cases: 10 µM unless noted
[1] = test system: SK-MEL-2 melanoma
[2] = test system: EKVX NSCLC
[3] = test system: SN12C renal
[4] = test system: UO-31 renal
[5] = test system: TK-10 renal
[6] = test system: ACHN renal
[7] = test system: CAKI-1 renal
[8] = test system: A498 renal
[9] = test system: CCRF-CEM leukemia
[10] = test system: MOLT-4 leukemia

Compound	growth [1]	growth [2]	growth [3]	growth [4]	growth [5]	growth [6]	growth [7]	growth [8]	growth [9]	growth [10]
Cn1cc(-c2ccc3nc(-c4ccc(CC(=O)Nc5cc(C(C)(C)C)no5)cc4)cnc3c2)cn1	22.2% [30 µM]	26.1% [30 µM]	3.38% [30 µM] (active)	7.7% [30 µM] (active)	63.5% [30 µM]	5.16% [30 µM] (active)	6.29% [30 µM] (active)	-4.96% [30 µM] (active)	45.9% [30 µM]	22.1% [30 µM]
COc1ccc(/C(C)=C(\c2ccc(Cl)cc2)c2ccc(OCCCN(C)C)cc2)cc1F	97.2%	85.4%	76%	54.2%	78.6%	76.7%	57.3%	80.1%	48.2%	43.1%
Cc1nc(Nc2ccc(N)cc2)c2ccccc2n1	101%	101%	93.1%	81.4%	110%	80.1%	91.2%	97.3%	86.2%	100%
NC(N)=N/N=C/c1ccc(Br)cc1	77.8%	62.4%	62.1%	47.4%	13.9%	44.5%	27.1%	44.8%	32.6%	38.9%
CCOC(=O)C(O)C(O)(c1ccccc1)c1ccccc1 (centres undefined)	102%	100%	99%	91.2%	100%	97.4%	97%	98.3%	99.1%	95.1%
CC(=O)c1sc(-c2ccccc2)cc1N	109%	44.4%	96.1%	88.6%	101%	104%	92.9%	84.4%	96.6%	91.7%
COc1ccc(-n2sc(=O)n(Cc3ccc(COC(=O)C(C)c4ccc(CC(C)C)cc4)cc3)c2=O)cc1 (centres undefined)	89.7%	77.4%	23.4%	-6.91% (active)	10.1%	-44.4% (active)	30.9%	83.3%	-22.2% (active)	-18.3% (active)
CN(C)CCN1C(=O)c2cccc3c(-c4ccc(-c5nc6c7ccccc7c7ccccc7c6[nH]5)cc4)ccc(c23)C1=O	105%	93.9%	97.4%	96.8%	105%	112%	88%	100%	55.4%	84%
Cc1cc(=O)[nH]c(N/N=C/c2cc(Br)ccc2O)n1	26.9%	9.68% (active)	48.1%	-3.92% (active)	45%	14.5%	-5.73% (active)	42.2%	22.8%	15.3%
C[C@]12CCC(=O)C[C@H]1CC[C@@H]1[C@@H]2CC[C@@]2(C)[C@H]1CC[C@]2(O)C(=O)CO	106%	107%	101%	91.6%	131%	96.7%	106%	97.1%	105%	107%
C[N+](C)(C)CCOC(OCC[N+](C)(C)C)(c1ccccc1)c1ccccc1	99.4%	111%	99.9%	89.1%	109%	97.6%	101%	113%	105%	102%
O=c1oc2ccc(Cl)cc2cc1-c1cs/c(=N/N=C\c2ccc(Cl)cc2)n1/N=C/c1ccc(Cl)cc1	92.6%	107%	94%	90.1%	99.4%	112%	110%	83.9%	104%	93.8%
COc1cc(/C=C/c2nc(Nc3ccc(S(=O)(=O)Nc4cc(C)on4)cc3)c3ccccc3n2)ccc1O	72%	73.3%	60.7%	58%	93%	83.6%	45%	95.2%	55.9%	42.1%
O=S(=O)(NCCNc1cc(-c2c(-c3cccc(O)c3)nc3sccn23)ccn1)c1ccc(Cl)cc1	79%	62.1%	52.8%	3.45% (active)	84.2%	61.2%	36.1%	57.1%	40.1%	33.9%
CCCCCCCCN(CCCCCCCC)C(=N)c1ccnc2ccccc12	-44.2% (active)	-63.4% (active)	-57.8% (active)	-89.1% (active)	-16.4% (active)	-89.3% (active)	-86.1% (active)	-95.7% (active)	-42.2% (active)	-41.4% (active)
CN1CCN(C(=O)[C@]23CCC(C)(C)C[C@@H]2C2=CC[C@@H]4[C@@]5(C)Cc6c([nH]c7ccccc67)C(C)(C)[C@@H]5CC[C@@]4(C)[C@]2(C)CC3)CC1	95.1%	77%	88.1%	57.7%	92.4%	86.9%	55.2%	96.5%	71%	63%
COc1cc(-c2ncn(/C=C\c3nnco3)n2)cc(C(F)(F)F)c1	-6.5% (active)	61.5%	33.6%	18.3%	34%	27.7%	26.1%	-33.9% (active)		1.86% (active)
CNC1(C#N)CCN(Cc2ccccc2)CC1	93.2%	90.2%	93.9%	80.9%	272%	101%	72.7%	110%	108%	170%
O=C(C[C@@]1(O)C(=O)Nc2c(Cl)ccc(Cl)c21)c1ccc(C2CC2)cc1	43.1%	46.5%	32.2%	37.9%	70.4%	39.6%	34.4%	-32.7% (active)	15.9%	18.9%
Cc1nn(Cc2ccccc2)cc1C(=O)Nc1sc2c(c1C(N)=O)CCC(=O)C2	74.5%	54.9%	15.5%	11.8%	15.5%	5.29% (active)	5.49% (active)	108%	9.5% (active)	16.5%
CN(CCC(=O)/C(=C\c1ccccc1)c1ccc(Cl)cc1)Cc1ccccc1	58.4%	86.8%	-9.91% (active)	-40.9% (active)	51.8%	-43.3% (active)	22.5%	46.1%	-7.82% (active)	6.05% (active)
CCCCN(CCCC)CCCn1c(=O)c2sc3ncccc3c2n2nnc(-c3ccccc3)c12	107%	-3.24% (active)	99.3%	48.1%	118%	97%	-87.9% (active)	117%	90.8%	94.5%
CC(C)(C)CC(C)(C)Nc1c(-c2ccc(-c3ccccc3)cc2)nc2cnccn12	72.2%	92.7%	98.7%	68.8%	86.6%	100%	76.1%	75.9%		62.5%
N=C(N)c1ccc(-c2ccc(-c3ccc(Cl)cc3Cl)o2)cc1	105%	58.5%	-78.3% (active)	-83.8% (active)	30.5%	-89% (active)	17.3%		0.678% (active)	-29.2% (active)
C=C1C(=O)O[C@H]2[C@H]1CC/C(COC(=O)/C=C\C(=O)NCc1ccc(Cn3c(=O)sn(CCCI)c3=O)cc1)=C\CC[C@@]1(C)O[C@@H]21	-64.4% (active)	-58.8% (active)	-90.8% (active)	-100% (active)	-79.3% (active)	-100% (active)	-78.6% (active)	-17.6% (active)		-30% (active)
Cc1[nH]c(-c2nc3ccccc3[nH]2)c(C)c1C(=O)NNc1ccc(Cl)cc1	103%	94.2%	90.7%	72.5%	106%	102%	80.2%		94.6%	
